Compound activity: PubChem BioAssay, National Center for Advancing Translational Sciences (NCATS)
hNpr1 antagonist – Natriuretic polypeptide receptor (hNpr1) antagonism - Primary qHTS | Atrial natriuretic peptide receptor 1 (Homo sapiens), P16066 | HEK293 hNpr1 GloSensor cGMP, ANP-stimulated luminescence | Potency, µM (titrated, usually from 46.3 µM), for inactives: at the top dose activity change, negative = inhibition, most hits filed as inhibitors | actives 1.6% (n = 76,000) | AID 1347048, 2019; calls by dose curve; further: nearly all actives have a fitted effect of over 60% in size
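Compound pre-incubated 30 min at room temperature on GloSensor-loaded HEK293 cells stably carrying hNpr1 and the pGS-40F cGMP biosensor. Stimulation uses hNppA at 0.1 nM final; luminescence is taken at baseline and 20 min post-agonist.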
3T3 cytotox – Cytotoxic Profiling in NIH 3T3 Cell Line of Diverse Libraries Using Quantitative High-Throughput Screening. NIH 3T3 viability, CellTiter-Glo ATP luminescence, 48-72 h. Potency, µM (highest dose often 96.7 µM), for the others: top-dose activity change, negative = cytotoxicity, actives largely listed as inhibitors. actives 4.3% (n = 94,000). AID 1345082, 2018; further: nearly all actives have a fitted effect of over 55% in size
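Viability of NIH 3T3 cells after 48 or 72 hr compound treatment at 37 °C was assessed by CellTiter-Glo, with luminescence imaged following a 10 min room-temperature step.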
GPT2 inhibitor – Primary qHTS assay for inhibitors of Glutamate pyruvate transaminase 2 (GPT2); Alanine aminotransferase 2 (Homo sapiens), Q8TD30; Recombinant GPT2, coupled pyruvate oxidase/HRP Amplex Red fluorescence; Potency, µM (doses to about 57.7 µM), for the others: at the top dose activity change, negative = inhibition, hits mostly inhibitors; actives 0.25% (n = 100,000); AID 1671188, 2021; further: nearly all actives have a fitted effect of over 60% in size
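GPT2 10ng/uL, a-KG 250uM, L-Ala 2mM, HEPES pH7.5 + 0.0001% Tween; 30 min RT. Then Amplex mix (PO/HRP/ThPP), 30 min RT dark, fluorescence. AOA 50uM used as positive control.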
HEK293 tox – Cytotoxic Profiling in HEK 293 Cell Line of Diverse Libraries Using Quantitative High-Throughput Screening | HEK 293 viability, ATP luminescence (CellTiter-Glo), 48-72 h | Potency, µM (series often up to 115 µM), for the others: top-dose activity change, negative = cytotoxicity, actives largely listed as inhibitors | actives 6.6% (n = 94,000) | AID 1345083, 2018; further: nearly all actives have a fitted effect of over 60% in size
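HEK 293 cells seeded at 250 cells/well were exposed to compound for 48 or 72 hr at 37 degree Celsius. Viability taken as ATP content by CellTiter-Glo luminescence.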
FLuc inh – Firefly luciferase inhibition profiling of diverse chemical library using quantitative high-throughput screening | AID 1347043, 2019 | actives 2.5% (n = 76,000) | Potency, µM (highest dose often 115 µM), most hits filed as inhibitors | Luciferin 4-monooxygenase (Photinus pyralis), P08659 | purified P. pyralis luciferase, luminescence, biochemical; further: nearly all actives have a fitted effect of over 65% in size
Target sequence (P08659 whole entry, looked up): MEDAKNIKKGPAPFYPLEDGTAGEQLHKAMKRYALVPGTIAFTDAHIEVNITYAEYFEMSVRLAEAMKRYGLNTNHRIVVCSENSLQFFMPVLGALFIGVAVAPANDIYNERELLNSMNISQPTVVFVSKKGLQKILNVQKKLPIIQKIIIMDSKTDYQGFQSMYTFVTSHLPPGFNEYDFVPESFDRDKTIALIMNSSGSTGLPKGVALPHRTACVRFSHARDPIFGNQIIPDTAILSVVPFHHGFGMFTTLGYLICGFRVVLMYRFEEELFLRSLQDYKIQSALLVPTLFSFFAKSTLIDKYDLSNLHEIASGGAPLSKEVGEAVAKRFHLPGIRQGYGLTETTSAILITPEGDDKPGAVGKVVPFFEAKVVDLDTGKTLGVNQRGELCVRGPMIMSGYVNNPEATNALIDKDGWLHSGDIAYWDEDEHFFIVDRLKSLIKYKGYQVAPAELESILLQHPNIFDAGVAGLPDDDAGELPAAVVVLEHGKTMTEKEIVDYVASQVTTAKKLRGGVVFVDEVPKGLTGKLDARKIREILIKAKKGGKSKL
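FLuc 10nM, D-luciferin 10uM, ATP 10uM, Mg acetate 10mM, Tris acetate pH 7.5, Tween/BSA; cpd qHTS; enzyme added last; CCD luminescence.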
The depositor's hits bear a star; i = inactive; ? = inconclusive; . = no result shown; [ ] = another dose, or the depositor's remark. Only some compounds are listed: those with a hit (about 10% of all), similar ones and a draw of the others. Unless noted, the call rests on the fitted dose curve; in most records, active means well fitted curve in the direction sought with a large enough effect; inconclusive means small, poorly fitted or top-dose-only effect, or another doubt; inactive means no such curve, though single readings can be large; an effect the other way counts as inactive or inconclusive. On the % scale 0 is the no-effect control and ±100 the full control effect; potency means the concentration at half of the fitted maximal effect.

SMILES	hNpr1 antagonist	3T3 cytotox	GPT2 inhibitor	HEK293 tox	FLuc inh
COc1ccc(-c2cccc(C(=O)N3CCC(NC(=O)c4ccccc4OC)CC3)c2)nn1	.	-18.8%	.	28.2µM*	.
OCc1cccc(-c2ccc3ncc(Nc4cccc(C(F)(F)F)c4)n3n2)c1	-20.0%[70.6 µM]	50.1µM*	?	?	i
O=C(NC1CCCC1)c1nc2cccnc2n(Cc2ccccc2)c1=O	.	?	i	?	.
O=C(Cn1cccc1-c1nc(-c2ccccc2)no1)NCCCc1ccccc1	-17.1%	-2.8%	i	44.7µM*	i
O=C(CN1Cc2nc(Nc3ccc(C(F)(F)F)cc3)ccc2OCC1=O)N1CCCC1	-16.3%[70.6 µM]	50.1µM*	3.8%[88.5 µM]	79.4µM*	i
c1ccc(-c2noc(-c3cncnc3N3CCN(C4CCCCC4)CC3)n2)cc1	-2.4%	-24.6%	-10.0%	?	i
CC(C)C[C@@H]1N[C@H](C(=O)NC2CCCC2)Cc2c[nH]c3cccc1c23	-3.9%[70.6 µM]	50.1µM*	-11.0%[88.5 µM]	31.6µM*	i
O=C(NC1CC1)c1cc2c(=O)[nH]c(-c3ccccc3)cn2n1	29.5%	?	i	?	i
O=C(Nc1cccc(C(F)(F)F)c1)c1nc2c(o1)CCN(Cc1cccs1)CC2	?	?	-10.2%[88.5 µM]	?	8.91µM*
CCCCC(=O)NC1CCN(c2cn[nH]c(=O)c2)CC1	3.2%	-23.1%	i	2.9%	i
O=C(c1ccccn1)N1CCc2nc(C3CC3)nc(-c3ccc(Cl)cc3)c2C1	.	31.6µM*	2.8%	-5.1%	.
COc1ccc(NC(=O)c2cc(-c3ccccc3C(F)(F)F)nc3c2cnn3C)cc1OC	.	?	.	31.6µM*	.
CC(C)CNc1ccc2c(n1)C(C)(C(=O)NCc1cccnc1)CN(Cc1ccccc1)C2 (centres undefined)	5.8%	?	-5.4%	?	i
Cc1ccc(CN2CC(Oc3ccccc3C(=O)N3CCOCC3)C2)s1	.	?	i	?	.
CC(C)OC(C)C(=O)N1CCc2onc(-c3ccc(C(F)(F)F)cc3)c2C1 (centres undefined)	-28.3%	?	0.3%[11.5 µM]	28.2µM*	i
COc1cccc(CC(=O)N2CCC(C3CCN(C(C)=O)CC3)C2)c1 (centres undefined)	.	-22.4%	-4.4%	-4.0%	.
COc1ccc(F)cc1-c1ccc(CN2CCC(N[S+](=O)([O-])c3ccc(NC(C)=O)cc3)C2)cc1 (centres undefined)	.	?	.	14.1µM*	.
CNC(=O)c1cc(C2CC2)nc2c1c(C1CCCN(C(=O)c3ccccc3C)C1)nn2C (centres undefined)	.	-14.6%	.	-16.3%	.
CC(C)(C)C(=O)NC1CCN(c2ccnc3ccnn23)C1 (centres undefined)	.	-29.3%[138 µM]	1.9%[88.5 µM]	-18.3%[172 µM]	.
CC(C)(C)OCC(O)CN1CCC(=O)N(Cc2ccccc2)Cc2cc(F)ccc21 (centres undefined)	.	?	.	44.7µM*	.
O=Cc1ccc(-c2cc(C(F)(F)F)ccc2Cl)cc1	.	-2.6%[138 µM]	-5.6%[88.5 µM]	-0.6%[172 µM]	.
CNC(=O)c1cc(C)nc2onc(C3CCCN3C(=O)c3ccc(C)cc3)c12 (centres undefined)	.	-22.0%	.	3.5%	.
O=C(NCCc1ccc(Cl)cc1)C1CCN(c2nccc(Nc3ccccc3Cl)n2)CC1	.	?	3.2%	?	.
COc1ccccc1-c1cc(C(=O)NCCc2ccc(Cl)cc2)nc2c1cnn2C	.	?	4.9%	?	.
CN(Cc1cccnc1)c1ccc2ncc(Nc3cccc(N[S+](C)(=O)[O-])c3)n2n1	-2.9%[70.6 µM]	?	0.6%[88.5 µM]	-15.3%[172 µM]	i
SMILES	hNpr1 antagonist	3T3 cytotox	GPT2 inhibitor	HEK293 tox	FLuc inh
CC(C)c1nc2c(c(-c3ccc(O)cc3)n1)CN(Cc1ccc(N(C)C)cc1)CC2	8.4%	-29.3%	i	79.4µM*	i
c1cncc(Nc2cc3c(cn2)CN(CC2CCOCC2)CCN3)c1	2.9%[70.6 µM]	?	-9.8%[88.5 µM]	-25.5%[172 µM]	?
CC1(COc2ccccc2)COc2ccc(C(=O)NCc3ccco3)cc2N1 (centres undefined)	1.7%[70.6 µM]	?	i	?	i
FC(F)(F)Oc1cccc(CN2CCNc3cc(Nc4cccnc4)ncc3C2)c1	-0.6%[70.6 µM]	?	i	?	?
CNC(=O)c1cccc(-c2cnc3[nH]cc(CC(=O)NCc4cccs4)c3c2)c1	-14.2%[70.6 µM]	89.1µM*	-7.3%[88.5 µM]	?	i
O=C(c1ccccc1)N1CC[C@H](c2nc3ccc(F)cc3[nH]2)C1	2.1%[70.6 µM]	-26.3%[138 µM]	-16.0%[88.5 µM]	?	i
Cc1ccc(Nc2ccnc(N3CCC(NC(=O)c4ccccc4Cl)CC3)n2)cc1	.	39.8µM*	0.2%	44.7µM*	.
CC(C)NCC1(COc2ccc(C(F)(F)F)cn2)C[C@@H](O)[C@@H](O)C1 (some centres undefined)	4.0%[70.6 µM]	i	1.5%[88.5 µM]	i	i
CN1CC(=O)N(C2CCCC2)Cc2c(NCc3cccc(Cl)c3)ncnc21	.	?	i	?	.
CC[C@H]1CN(S(=O)(=O)c2ccccc2)CC[C@H]1CC(=O)NCCOC	0.2%[70.6 µM]	-26.8%[174 µM]	i	-14.5%[172 µM]	i
Cc1ccc(-c2cn3cc(C(=O)N4CCCCC4)nc3s2)cc1	.	?	i	?	.
CCCCc1ccc(NC(=O)CN2C(=O)NC(c3ccccc3OCC)C3=C2COC3=O)cc1 (centres undefined)	-2.1%	31.6µM*	i	31.6µM*	i
CC(C)C[C@@H]1N[C@H](C(=O)NCCN(C)C)Cc2c[nH]c3cccc1c23	0.6%[70.6 µM]	56.2µM*	i	100µM*	i
Cc1ccccc1CN1CC[C@H](c2nc3ncccc3[nH]2)C1	-6.2%[70.6 µM]	?	-3.3%[88.5 µM]	?	?
COc1ccc(-c2cnc3[nH]cc(CC(N)=O)c3c2)cc1OC	-1.5%[70.6 µM]	10µM*	-1.4%[88.5 µM]	?	i
CC(C)(C)c1[nH]nc2c1C(c1ccnc3ccccc13)CC(=O)N2 (centres undefined)	-4.9%	31.6µM*	0.6%	-7.9%	i
